Results from PubChem BioAssay AID1259422 (The Scripps Research Institute Molecular Screening Center, 2018).
In all, about 640,000 compounds went through this assay and about 9,300 (1.5%) were called active. The entries come from a sample that favours actives as a whole. A number with no mark means an inactive call. Rule as the data show it: active = inhibition above about 32%; inactive = the rest.

Experiment: TEAD-YAP interaction inhibition, primary screen, TEAD-YAP interaction inhibitor project, luminescence, HEK-TIYL cells (AID 1259422);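 also: 0% = median of test compound wells and 100% = reference inhibitor wells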
Settings: TEAD-Gal4/YAP UAS-luciferase luminescence, at 9.12 µM, stronger effect = higher value

Compound | inhibition
O=C(O)c1cccc(OCC(O)Cn2cnc3ccccc32)c1 (centres undefined) | 10%
CCOc1ccc(NC(=O)c2ccc(F)c(S(=O)(=O)NC3CCCCCC3)c2)cc1 | 43.4% (active)
COc1cc(C(=O)N/N=C/c2cccs2)ccc1O | 2.59%
COc1ccccc1N1CCN(CC(O)COc2ccc(C#N)cc2)CC1 (centres undefined) | 0.33%
Cc1ccc(NC2=C(Cl)C(=O)OC2OC(=O)c2ccccc2Br)cc1 (centres undefined) | 9.63%
COc1cccc(C2=CC(c3cccc(OC)c3)n3ncnc3N2)c1 (centres undefined) | 39.1% (active)
O=C(c1cc(COc2ccc(F)cc2Cl)on1)N1C[C@@H]2CCC[C@H]1C2 | -37.5%
COc1ccc(-n2cc(-c3ccccc3)c3c(NCCc4ccc(S(N)(=O)=O)cc4)ncnc32)cc1 | 9.44%
COc1ccc(C(=O)Nc2nc(C)c(C)s2)c(OC)c1 | 94.8% (active)
CCN1CCN(C(=O)c2ccc(OC)cc2OC)CC1 | 2.8%
CC1CCCC(NC(=O)CCCn2nnc3ccccc3c2=O)C1C (centres undefined) | -2.4%
Cc1cc(NC(=O)Cc2nn(C)c(=O)c3ccccc23)ccc1Br | 4.56%
O=C(Nc1ccc(F)cc1)c1cc(-c2ccncc2)nc2ccccc12 | -1.35%
CC(=O)NC(NC(C)=O)c1cccnc1 | -0.95%
CC(NC(=O)COC(=O)c1cccc(NS(C)(=O)=O)c1)C12CC3CC(CC(C3)C1)C2 (centres undefined) | -4.62%
CCOc1ccc(CN2CCN(Cc3ccc(OC)c(OCC)c3)CC2)cc1 | -0.01%
CC1=C(C(=O)Nc2ccc(Cl)cc2)C(c2cccc(Cl)c2)NC(=O)N1 (centres undefined) | 6.92%
CCCc1cc(=O)[nH]c2nnc(SCC(=O)Nc3cc(OC)ccc3OC)n12 | -0.38%
Cc1ccc(-c2nc3ccccc3s2)cc1NC(=O)c1sc2ccccc2c1Cl | -13.1%
COc1ccc(CC(=O)Nc2nnc(SCC(=O)Nc3nnc(C)s3)s2)cc1 | 12.5%

Compound | inhibition
COc1ccc2cc(Br)ccc2c1CC(=O)N(C)C1CCN(C)CC1 | -3.7%
Cc1cnc(Nc2ccncc2)nc1Nc1ccc(Oc2ccccc2)cc1 | 45.7% (active)
CC(Cc1ccco1)NC(=O)Nc1ccc2c(c1)OCO2 (centres undefined) | -9.4%
COc1cccc(/C=N/NC(=O)/C(=C/c2ccccc2)NC(=O)c2ccccc2)c1O | 21.1%
CC(C)(C)c1ccc(C(=O)NNC(=O)C(=O)NCc2ccccc2)cc1 | -5.07%
c1ccc(-n2cnc3c(NCc4nc5ccccc5[nH]4)nc(Nc4nccc5ccccc45)nc32)cc1 | 7.74%
Fc1ccc(Nc2nc(NCc3ccccc3)c3ccccc3n2)cc1 | 42% (active)
Cc1ncc(-c2ccc(F)cc2)c(C2CCCN(CCO)C2)n1 (centres undefined) | -9.4%
CCn1cc(C(=O)N2CCc3c(nc(N4CCC(C)CC4)[nH]c3=O)C2)cn1 | -0.66%
CCOc1ccccc1C(=O)Nc1c(C(=O)Nc2ccccc2F)oc2cccnc12 | 41.9% (active)
Cc1nc(N2CCN(c3ccccn3)CC2)c2c(C)c(C(=O)NCCN3CCOCC3)sc2n1 | 14.5%
CC(=O)N1CCN(Cc2nc(-c3ccc(Cl)cc3)cs2)CC1 | 2.89%
COc1cc(C2CC(=O)Nc3cc4c(cc32)OCO4)ccc1O (centres undefined) | -0.17%
CCN1CCN(c2ncc(C(=O)Nc3ccc(OC)c(Cl)c3)c3ccccc23)CC1 | -15.1%
O=C1c2cc(O)ccc2-c2ccc(O)cc21 | -8.01%
Cc1cc2oc(=O)cc(C)c2cc1NC(=O)COc1ccccc1 | 18.6%
CC(NC(=O)C(C)(C)C)c1ccc(Br)cc1 (centres undefined) | 8.71%
OC1(c2cccnc2)CCN(Cc2nc(N3CCOCC3)c3cc(Cl)ccc3n2)CC1 | -1.26%
O=C(Cn1cc([N+](=O)[O-])cn1)Nc1ccc(-c2noc(-c3ccccc3F)n2)cc1 | -22%
Cc1cc(CNC(=O)c2cc(COc3ccc4ncccc4c3)on2)nn1C | 12.1%

Compound | inhibition
COc1ccc(CNC(=O)Nc2ccc(OC)cc2OC)cc1 | 0.36%
O=[N+]([O-])c1cccc(S(=O)(=O)NNc2ccccc2)c1 | 2.84%
Brc1ccc(C2=CC(c3cccc(Br)c3)n3ncnc3N2)cc1 (centres undefined) | 3.83%
Nc1nc2c(s1)CCc1c-2no[n+]1[O-] | 12.3%
COc1ccc(C)cc1S(=O)(=O)N1CCN(C)CC1 | 13.6%
Cc1c(/C=N\NC(=O)c2cc3ccccc3o2)c2ccccc2n1C | 49.3% (active)
CCCOC(=O)c1[nH]c2c(c1C)C(=O)CC(c1cccs1)C2 (centres undefined) | 54.8% (active)
COc1cc(C(=O)NCc2n[nH]c(=S)n2-c2ccccc2)cc(OC)c1OC | 3.36%
CC(=O)Nc1cc(-c2nc3cc(C(C)C)ccc3o2)ccc1Cl | -35.8%
CCCOc1ccc(N2C(=O)CC(N(CCC34CC5CC(CC(C5)C3)C4)C(C)=O)C2=O)cc1 (centres undefined) | 1.87%
Cc1cc(NCc2ccccc2)nc(-n2nc(C)cc2C)n1 | 65.4% (active)
O=C(Cc1ccccc1)NC(c1ccc(Cl)cc1)c1ccc2cccnc2c1O (centres undefined) | 82.5% (active)
Cn1c2ccccc2n2cc(-c3ccc([N+](=O)[O-])cc3)nc12 | -27.1%
CCOc1cc2c(cc1OCC)C(c1cc(OC)ccc1F)NCC2 (centres undefined) | 4.41%
O=C(Cn1cnc2c(nnn2-c2cccc(F)c2)c1=O)N1CCCCC1 | 6.15%
O=C(COc1ccc(Cl)cc1Cl)N1CCCc2ccccc21 | -11.7%
Cn1c(=O)[nH]c(=O)c2c1nc(N(CCO)Cc1ccccc1)n2Cc1ccccc1Cl | -2.54%
CCCCNc1ncnc2c1[nH]c1ccc(F)cc12 | 42.6% (active)
Cc1nn(C(=O)N(C)c2ccccc2)c(C)c1Br | 5%
